# Screening data (PubChem BioAssay)
# The list is not random: actives were taken first. Their share in the collection is about 17%.
# HT1080 IDH1KD tx – toxicity to HT-1080 IDH1 knockdown cells (counter line); HT-1080 IDH1 knockdown viability, ATP luminescence, 48 h; Potency, µM (highest dose often 46.1 µM), for inactives: at the top dose activity, negative = toxicity, actives largely listed as cytotoxic; 360,000 compounds, 2% hits; AID 686971;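 also: 0% = DMSO wells and -100% = cell-free medium wells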
#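 IDH1KD HT-1080 cells, 750/well, RPMI + 5% FBS; compound pinned after 2 h settling; 48 h, 37 °C; CellTiter-Glo luminescence; % activity normalised to DMSO and no-cell wells; curves fitted, classed by r2 and efficacy.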
# TGFb SMAD3 inh – TGF-b pathway inhibition | HepG2 CAGA-GFP TGF-b/SMAD3 reporter, GFP fluorescence, 18 h; TGF-beta stimulated, 500 pg/mL final | Potency, µM (series often up to 46.1 µM), without a hit: at the highest dose activity, negative = inhibition, most hits filed as inhibitors | 410,000 compounds, 1.2% hits | AID 588855; also: % is scaled to controls: 0 for no effect and ±100 for the full control effect; nearly all actives have a fitted effect of over 65% in size
#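 HEPG2 CAGA-GFP, 1000 cells/well; 2 h settle, 37 C; cpd via pin tool; TGF-b 500 pg/mL final; 18 h, 37 C; GFP imaging ex488/em500-530; %Activity normalised to -TGF-b and +DMSO controls; CRC fit, curve class.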
# DT40 TDP1 CPT – DT40-hTDP1 cell growth loss with CPT; chicken DT40 Tdp1-/-;hTDP1 cells + 20 nM CPT, ATP luminescence, 48 h; Potency, µM (series often up to 46.2 µM), for inactives: top-dose activity change, negative = growth inhibition, actives largely listed as inhibitors; 420,000 compounds, 12% hits; also: % is scaled to controls: 0 for no effect and ±100 for the full control effect; nearly all actives have a fitted effect of over 55% in size
#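 Chicken DT40 Tdp1-/- cells stably complemented with human TDP1 were seeded at 400 cells/well in medium containing 20 nM camptothecin, exposed to pin-transferred compounds, and grown at 37 °C for at least 48 hr. Viability was read as ATP luminescence.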
# HT1080-NT tox – kills 2HG-producing HT-1080-NT fibrosarcoma cells | HT-1080-NT fibrosarcoma viability, CellTiter-Glo ATP luminescence, 48 h | Potency, µM (top dose mostly 46.1 µM), for the others: top-dose activity, negative = less viability, actives largely listed as cytotoxic | 360,000 compounds, 1.6% hits | AID 686970;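 also: NT is the 2HG producing partner of a matched IDH1 knockdown line; 0% = DMSO-treated cells and -100% = media-only wells without cells; nearly all actives have a fitted effect of over 55% in size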
#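 Viability by CellTiter-Glo luminescence after 48 h compound exposure at 37C of HT-1080-NT cells (750/well, RPMI, 5% FBS). % activity scaled between DMSO wells and medium-only wells, then curve-fitted and categorized by curve class.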
# HepG2 tox – counter-screen for TGF-b inhibitors: cytotoxicity in HepG2 cells. HepG2 CAGA-GFP viability, ATP luminescence, 18 h. Potency, µM (series often up to 46.1 µM), for inactives: at the top dose activity change, negative = cytotoxicity, most hits filed as cytotoxic. 410,000 compounds, 0.76% hits
#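 CellTiter-Glo luminescence gave cytotoxicity after 18 hours at 37 degrees C. The cells were HepG2 CAGA-GFP in 1% FBS DMEM, stimulated with 500 pg/mL TGF-beta after compound addition. %Activity was normalised to no-cell wells (complete cell-killing) and DMSO (no toxicity), and curves were fitted and classified.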
# DT40 TDP1 no CPT – qHTS for Inhibitors of human tyrosyl-DNA phosphodiesterase 1 (TDP1): qHTS in cells in absence of CPT. DT40 Tdp1-/- hTDP1 cells, no CPT, ATP luminescence, 48 h. Potency, µM (doses to about 46.2 µM), for inactives: top-dose activity change, negative = growth inhibition, most hits filed as inhibitors. 420,000 compounds, 15% hits. AID 686978, 2013; also: % is scaled to controls: 0 for no effect and ±100 for the full control effect; nearly all actives have a fitted effect of over 55% in size
#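 Stably hTDP1-transfected Tdp1-null chicken DT40 cells were treated with library compounds minus camptothecin and grown for at least 48 hr at 37 °C, after which cellular ATP was quantified by luminescence.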
# Numbers without * were called inactive; ? = inconclusive; / = no result given; ! = repeats disagree; [ ] = another dose, or the depositor's remark. Calls follow the shape of the dose curve; as a rule, active = well fitted curve in the direction sought with a large enough effect; inconclusive = small, poorly fitted or top-dose-only effect, or another doubt; inactive = no such curve, though single readings can be large; an effect the other way counts as inactive or inconclusive. Potency is read from the fitted curve at half-maximal effect.
SMILES,HT1080 IDH1KD tx,TGFb SMAD3 inh,DT40 TDP1 CPT,HT1080-NT tox,HepG2 tox,DT40 TDP1 no CPT
COc1cc(N=c2ssnc2Cl)cc(OC)c1OC,0%,18%,3.3µM*,0%,0%,2.6µM*
COc1ccc(OC)c(/C=N/NC(=O)c2cnccn2)c1,7%,-3%,4%,4%,6%,-13%
CCOc1ccccc1CNS(=O)(=O)c1ccc2c(c1)C(C)(C)C(=O)N2C,3%,15%,?,1%,5%,23µM*!
CCOC(=O)CCSc1nc(C)cc(C(F)(F)F)c1C#N,3%,5%,-20%,0%,2%,-16%
CCOc1ccc(CNC(=O)C2=Cc3cc(Br)ccc3OC2)cc1OC,/,?,?,/,-18%,?
Cn1c(=O)c2c(nc(NCC(O)CO)n2CCc2ccccc2)n(C)c1=O (centres undefined),4%,7%,-23%,0%,0%,?
CCc1ccc(S(=O)(=O)NCc2nc(N3CCCC3)c3cccc(C)c3n2)cc1,/,/,7%[9.04 µM],/,/,?
COc1ccc(-c2csc(N3CCN(S(=O)(=O)c4ccc5c(c4)NC(=O)CO5)CC3)n2)cc1,-23%,-23%,?,-1%,-4%,?
Cc1ccc(S(=O)(=O)Nc2ccccc2F)cc1C(=O)OC(C)C(=O)N1CCOCC1 (centres undefined),-1%,-1%,7%,-1%,4%,0%
CCn1c(=N)n(CC(=O)c2ccc(Br)s2)c2ccccc21,?,0%,?,?,-32%,?
CCC(=O)NC(c1cccs1)c1cc([N+](=O)[O-])c2cccnc2c1OC (centres undefined),/,-7%,/,/,-10%,/
COc1ccccc1C/C(N)=N/OC(=O)c1ccco1,-6%,-5%,21µM*,-2%,-3%,-2%
COc1ccc(C2NC(=O)N(C)C3=C2C(=O)N(c2ccc(C)cc2)C3)cc1 (centres undefined),/,-2%,9%,/,-1%,0%
Cc1ccc(NC(=O)N2CCC(=O)N2)cc1,1%,?,-18%,-1%,5%,-9%
CCOC(=O)C1(Cc2cccc(Cl)c2)CCCN(C(=O)c2cc(CC)on2)C1 (centres undefined),3%,-11%,?,4%,24%,16µM*
CC(C)NC(=O)CN1CCN(C(c2cc3ccccc3o2)c2nnnn2C(C)(C)C)CC1 (centres undefined),5%,/,-15%,21%,/,-16%
CS(=O)(=O)Nc1cccc(-c2nc(NCc3ccccc3)c3ccccc3n2)c1,/,/,?,/,/,-28%
CCOC(=O)C(=CNc1ccc(C(F)(F)F)cc1)C(=O)OCC,-1%,2%,4%,10%,12%,-32%
CCc1nc2ccc(C(=O)NCCc3ccccn3)cn2c1N(CC)Cc1cccc(Br)c1,?,-2%,8.2µM*,?,-19%,9.2µM*
COc1ccccc1NC(=O)C(=O)c1cn(CC(=O)N2CCOCC2)c2ccccc12,2%,-14%,?,-7%,-33%,21µM*
O=C(CC(=O)NN=Cc1ccc2c(c1)CCC2)NN=Cc1ccc2c(c1)CCC2,20%,-8%,-6%,1%,-4%,?
COc1ccccc1CNC(=O)CC1Sc2ccccc2NC1=O (centres undefined),0%,7%,6%,2%,11%,-5%
CCCn1c2ccc(C)cc2c2nnc(SCCN3CCCCC3)nc21,?,-5%,18µM*,-24%,-16%,21µM*
COCc1nnc(NC(=O)c2ccc(S(=O)(=O)N3CCCc4ccccc43)cc2)o1,21µM*,-1%,23µM*,15µM*,-20%,?
C=CCn1c(SCc2c(C)noc2C)nc2cc(C(=O)O)ccc2c1=O,7.1µM*,-25%,?,6.3µM*,6%,?
SMILES,HT1080 IDH1KD tx,TGFb SMAD3 inh,DT40 TDP1 CPT,HT1080-NT tox,HepG2 tox,DT40 TDP1 no CPT
COc1cc(C(=O)NCc2nnc(SCC(=O)Nc3nc4ccccc4s3)o2)cc(OC)c1OC,7%,1%,9.2µM*,1%,1%,10µM*
O=C(NCCc1ccccc1)c1ccc(CSc2nc3cccnc3n2Cc2ccccc2)cc1,/,?,?,/,-28%,15µM*
O=C(c1ccccc1)c1ccc(N2CCOCC2)c(NC(=O)c2ccco2)c1,-5%,-2%,?,-3%,-34%,21µM*
O=C(c1ccc(N2CCN(C(=O)c3cccc(F)c3)CC2)cc1)c1cccc(F)c1,-17%,?,16µM*,-29%,-25%,?
CC1(C)CC(NC(=O)c2ccc(Br)o2)CC(C)(C)N1,12%,8%,3%,1%,-6%,-1%
Cc1ccc(C)c(N2CCN(C(=O)CN(C)S(=O)(=O)c3ccc4c(c3)CCC(=O)N4)CC2)c1,-6%,-9%,?,0%,-15%,16µM*
CCn1c(SCC(=O)N2c3ccccc3CCc3ccccc32)nc2c1c(=O)n(C)c(=O)n2C,-1%,8%,?,?,-31%,?
O=C(NNC(=O)c1ccc(O)cc1O)c1ccc(Cl)cc1,-16%,-8%,?,-21%,4%,?
CNC(=O)COc1ccc(S(=O)(=O)N2CCCC2)cc1,-6%,-7%,29µM*,-1%,3%,?
Clc1ccc(/C=C/c2ccncc2)cc1Cl,/,?,10%,/,-54%,-18%
CCCCNC(=O)C[C@@H]1C[C@@]2(C(=O)OCC)CCCC=C2N(Cc2ccco2)C1=O,14%,/,?,11%,/,?
CC(/C=N\Nc1nnc2c(n1)[nH]c1c(C)cccc12)=C\c1ccco1,?,-24%,9.2µM*,-13%,-20%,10µM*
Cc1cc(C)cc(NC(=O)[C@H](NC(=O)[C@@H]2Cc3ccccc3CN2)c2ccccc2)c1,?,-21%,?,?,-17%,26µM*
O=C(NC1=NCCS1)c1cc(-c2cccs2)nc2ccccc12,1%,-9%,-5%,-1%,-19%,-29%
COC(=O)[C@@]12C[C@@H](CC(=O)N3CCCCC3)C(=O)N(Cc3ccccc3)C1=CCC(C)(C)C2,-7%,/,?,-2%,/,18µM*
